Screens (PubChem)
Many of the other results were omitted from the sample, so hits are more common in it than they were.
HTT cytoprotect = cytoprotection in Huntington HTT-Q103 PC12 cell model | PC12 HTT-Q103 induced, cytoprotection, ATP luminescence, 40 h | Potency, µM (doses to about 56.4 µM), most hits filed as activators | 0.14% of 230,000 active | AID 1471; note: nearly all actives have a fitted effect of over 45% in size
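Readout: ATPlite luminescence (ATP level). Model: stable PC12, inducible Htt exon1 Q103-GFP. Inducer: tebufenozide, 100 nM final. Compounds: dose series. No G418 in medium.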
HTT aggregate = inhibitors of mutant huntingtin aggregate formation in PC12 cells; 1.1% of 220,000 active; Potency, µM (series often up to 46.1 µM), hits mostly inhibitors; PC12 HttQ103-GFP aggregates, Acumen cytometry, 40 h; note: nearly all actives have a fitted effect of over 60% in size
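Huntingtin Q103 exon 1–GFP aggregates in induced PC12 cells (100 nM tebufenozide) were quantified by cytometry from lysates, with compounds dosed in titration.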
PNC inhibitor = blocks assembly of the perinucleolar compartment. 3.1% of 140,000 active. PC3M PTB-GFP, PNC prevalence imaging, 16 h; stronger effect = lower value. activity change (PNC), negative = inhibition, % at 10 µM;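 active = readout at or below -70, meaning at least 70% loss of cells showing the perinucleolar compartment, a nuclear body marking cancer cells; inconclusive = readout between -30 and a set limit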
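Compounds are pinned in duplicate onto adhered PC3M cells stably expressing GFP-tagged PTB and incubated 16 h at 37 C. Cells are then fixed, nuclei stained with Hoechst, and PNC-positive cells counted.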
Each line names hits and unclear results; the compound was inactive in the other large screens. Unless noted, calls come from the whole dose curve; as a rule, active = well fitted curve in the direction sought with a large enough effect; inconclusive = small, poorly fitted or top-dose-only effect, or another doubt; inactive = no such curve, though single readings can be large; an effect the other way counts as inactive or inconclusive.

CCCCN(C)S(=O)(=O)c1ccc(C(=O)N=c2sc3cc(NC(C)=O)ccc3n2C)cc1	PNC inhibitor -94.4
Fc1c(F)c(F)c(N/N=C/c2c[nH]c3ccccc23)c(F)c1F	HTT aggregate inconclusive, PNC inhibitor inconclusive
Cn1cc(C(=O)c2ccc(Cl)cc2Cl)cc1C(=O)N/N=C(\N)COc1ccc(F)cc1	HTT aggregate 17.8µM
CC1(C)CC(NC(=O)CC2CCCCC2)CC(C)(C)N1	none
CCCCC/C=N\NC(=O)Cc1ccc([N+](=O)[O-])cc1	PNC inhibitor -95
O=C(CCc1ccccc1)n1nc(-c2ccccc2)nc1NCc1ccco1	HTT aggregate 25µM
COc1ccc(C(=O)OCC(=O)c2c(N)n(C)c(=O)n(C)c2=O)cc1OC	none (no result: PNC inhibitor)
Cc1c(C(=O)NCc2ccc3c(c2)OCO3)sc2nc(-c3ccccc3)cn12	none
Cn1c(=O)n(C)c2cc([N+](=O)[O-])c(N3CCN(S(=O)(=O)c4ccc(C(C)(C)C)cc4)CC3)cc21	HTT aggregate 12.6µM
c1ccc(Nc2ccccc2Nc2ccccn2)nc1	HTT cytoprotect inconclusive
CCOc1nc(NCCO)nc(NCCC2=CCCCC2)n1	PNC inhibitor -100
c1csc(Cc2nn3c(-c4ccncc4)nnc3s2)c1	HTT aggregate 10µM, PNC inhibitor inconclusive
O=c1c2cccc3c2c(nn1CN1CCOCC1)-c1ccccc1-3	HTT aggregate inconclusive
Cc1cnc(C(=O)OCC(=O)NC(C)C)cn1	none
O=C1N(Cc2cccc(Cl)c2)C[C@@H]2C[C@@H](c3ccsc3)N3CCC[C@@]123	none (no result: PNC inhibitor)
O=C1C=C(Nc2ccc(O)cc2)C(=O)c2ccccc21	none (no result: PNC inhibitor)
CSc1nnc(Cn2c(=O)sc3ccccc32)n1C	PNC inhibitor inconclusive
O=C(/C=C/c1ccccc1)c1ccc2c3c(cccc13)CC2	none
CCCCn1cnc2c(sc3nc4c(cc32)CSC(C)(C)C4)c1=O	none
Cc1onc(-c2c(Cl)cccc2Cl)c1-c1nc2cc(Cl)ccc2c(=O)o1	none (no result: PNC inhibitor)
C=CCn1c(COc2ccc(Cl)cc2)nnc1SCC(=O)Nc1ccc(S(N)(=O)=O)cc1	PNC inhibitor -114 (no result: HTT cytoprotect)
Oc1c(CN2CCc3ccccc3C2)cc(Cl)c2cccnc12	HTT aggregate inconclusive, PNC inhibitor inconclusive
O=C(O)c1ccc(NC2=C/C(=N/S(=O)(=O)c3ccccc3)c3ccccc3C2=O)cc1	HTT aggregate 16µM (no result: PNC inhibitor)
NNC(=O)c1ccc(-c2ccccc2F)cc1	none (no result: PNC inhibitor)
CCN(Cc1ccccc1)C(=O)c1ccccc1C	none
CC(C)(O)c1cc(=O)sc2nc3ccccc3n12	PNC inhibitor -100
COc1ccc(CN2CCN(C(C)C)C(CCO)C2)cc1Cn1cncn1 (centres undefined)	none (no result: PNC inhibitor)
CCOC(=O)Cc1csc(NC(=O)CSc2nc3sc(C(=O)O)c(C)c3c(=O)[nH]2)n1	none
CCOC(=O)c1cnc(SCCc2ccccc2)nc1N	none
NC(=S)COc1ccccc1	none (no result: PNC inhibitor)
O=C(Nc1ncc(Cc2ccc(SC(F)F)cc2)s1)c1ccc(OC(F)F)cc1	PNC inhibitor -86 (no result: HTT cytoprotect)
O=C(CSc1nnnn1C1CCCCC1)Nc1cccc(NC(=O)c2ccco2)c1	none
Cc1cc(C)n2nc(SCC(=O)Nc3c(C)nn(-c4ccccc4)c3C)nc2n1	none
COC(=O)Cn1c(=NC(=O)C2COc3ccccc3O2)sc2cc(S(N)(=O)=O)ccc21 (centres undefined)	PNC inhibitor -134
CCOc1ccc(N(CC(=O)Nc2cccc(F)c2)S(=O)(=O)c2c(C)noc2C)cc1	HTT aggregate inconclusive
Cn1nc(C(C)(C)C)cc1C(=O)Sc1cccc(Br)c1	none (no result: PNC inhibitor)
CCC(=O)Nc1sc2c(c1C(N)=O)CCC2	PNC inhibitor -100.0
Cc1cc(S(=O)(=O)Nc2cccc(Cl)c2)c(C)s1	none (no result: PNC inhibitor)
CN1CCN(Cc2ccc(OCc3ccccc3)cc2)CC1	PNC inhibitor -86
COc1ccc(CNC(=O)C/C(C)=N/NC(=O)C(c2ccccc2)c2ccccc2)cc1	none
C[C@@H](CCC[C@@H]1SC[C@H]2NC(=O)N[C@H]12)C(=O)O	none (no result: HTT aggregate, PNC inhibitor)
Cn1cc(C(=O)c2ccc(Cl)cc2Cl)cc1C(=O)N/N=C(\N)COc1ccc(Cl)cc1	none (no result: PNC inhibitor)
COc1cc(NC(=O)c2ccccc2Cl)c(OC)cc1NC(=O)CN1CCOCC1	PNC inhibitor -90
CCOc1ccc(N(CC(=O)Nc2ccc(C)c(C)c2)S(=O)(=O)c2c(C)noc2C)cc1	HTT aggregate 20µM, PNC inhibitor inconclusive
Cc1cc(-n2ccc(=O)[nH]c2=O)nc(-c2ccccc2)n1	PNC inhibitor inconclusive
Cc1ccc(Cc2cnc(NC(=O)c3ccco3)s2)cc1	none
CCOc1cc2nc(-c3ccc(OC)c(OC)c3)nc(N3CC(C)OC(C)C3)c2cc1OC (centres undefined)	HTT aggregate inconclusive
Cc1ccc(CNc2nc3c([nH]2)c(=O)n(C)c(=O)n3C)cc1	none
N#Cc1nc(-c2cccs2)oc1NCc1ccco1	none
O=C(Nc1cccc(Cl)c1)N(CCCN1CCOCC1)Cc1ccccc1F	none
CC(=O)CSc1nc(N)c(C#N)c(-c2cccs2)c1C#N	HTT aggregate 14µM
COc1cc([C@@H]2c3cc4c(cc3[C@@H](NC3CCN(Cc5ccccc5)CC3)[C@H]3COC(=O)[C@H]23)OCO4)cc(OC)c1O	none (no result: PNC inhibitor)
COC(=O)c1ccc(CSc2nnc3c(n2)[nH]c2ccccc23)cc1	none (no result: PNC inhibitor)
CC1CCN(CC(=O)Nc2sc3c(c2C#N)CCC3)CC1	none
O=C(Cc1ccccc1)Nc1ccccc1CO	none
O=C(O)CCC(=O)NNC(=O)CCCOc1ccc(Cl)cc1Cl	PNC inhibitor inconclusive
COCCNC(=O)c1cc(C)ccc1C	none (no result: PNC inhibitor)
COc1ccc(NC(=O)[C@H](C)NC(N)=O)cc1S(=O)(=O)Nc1cc(C)ccc1Br	none (no result: PNC inhibitor)
CCC(C)N(C)Cc1cccc(C2(O)CCN(S(=O)(=O)c3ccc(F)c(C)c3)CC2)c1 (centres undefined)	PNC inhibitor -113.4 (no result: HTT cytoprotect)
C[C@@H]1COc2c(N3CCN(C)CC3)c(F)cc3c(=O)c(C(=O)O)cn1c23	none (no result: PNC inhibitor)
CSc1nnc2c(n1)OC=Nc1ccc(Br)cc1-2	none (no result: PNC inhibitor)
CCOc1ccc2nc(NC(=O)c3cccnc3)sc2c1	PNC inhibitor -108.4
O=C(Nc1ccc(Oc2ccc3c(c2)C(=O)N(c2ccc(O)cc2)C3=O)cc1)c1cccs1	none
O=C(CCc1ccc(S(=O)(=O)N2CCOCC2)cc1)N/N=C/c1ccc(O)c(O)c1O	PNC inhibitor -111 (no result: HTT cytoprotect)
S=C(NC1CCCCC1)N1CCN(c2ncccn2)CC1	none (no result: PNC inhibitor)
COc1cc2c3nnc(-c4ccc(F)cc4)c-3cn(Cc3ccccc3F)c2cc1OC	HTT aggregate 7.1µM (no result: PNC inhibitor)
CCCc1nc2ccccc2c2nc(N)nn12	none
O=C(CSc1nnc(COc2ccc(Cl)cc2)o1)N1c2ccccc2CCc2ccccc21	none
COc1cc(OC)c(-c2nn3c(-c4cccnc4)nnc3s2)cc1OC	none
COc1ccc(NC(=O)CSc2nnc(-c3ccccc3)n2N)cc1	PNC inhibitor -100
Cc1ccccc1C(=O)N1CCN(c2nc(N3CCOCC3)nc(N3CCOCC3)n2)CC1	HTT aggregate inconclusive
O=C(Nc1ccccc1OC(=O)c1ccc(Cl)cc1)c1ccc(Cl)cc1	HTT cytoprotect inconclusive, PNC inhibitor -94
CC(C)CNC(=O)CSc1nc(-c2cccs2)cc(C(F)(F)F)n1	HTT aggregate inconclusive, PNC inhibitor inconclusive
